Bioassay records deposited in PubChem by NMMLSC.
Only some compounds are listed: those with a hit (about 1.2% of all), similar ones and a draw of the others.
RGS7-Gao – regulators of human RGS7-Galphao interaction. Multiplexed bead flow cytometry, RGS7-Galphao binding; actives lie on both sides. binding response (% of control), % at 10 µM. 220,000 compounds, 0.35% hits; in the data active = binding response below about 49% or above about 150%; inconclusive = no clear call, values can overlap the other calls; inactive = in between;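 note: fluorescent Galphao held in activated GDP-AlF4 state binding bead-coupled RGS7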
Target sequence (P09471 whole entry, looked up): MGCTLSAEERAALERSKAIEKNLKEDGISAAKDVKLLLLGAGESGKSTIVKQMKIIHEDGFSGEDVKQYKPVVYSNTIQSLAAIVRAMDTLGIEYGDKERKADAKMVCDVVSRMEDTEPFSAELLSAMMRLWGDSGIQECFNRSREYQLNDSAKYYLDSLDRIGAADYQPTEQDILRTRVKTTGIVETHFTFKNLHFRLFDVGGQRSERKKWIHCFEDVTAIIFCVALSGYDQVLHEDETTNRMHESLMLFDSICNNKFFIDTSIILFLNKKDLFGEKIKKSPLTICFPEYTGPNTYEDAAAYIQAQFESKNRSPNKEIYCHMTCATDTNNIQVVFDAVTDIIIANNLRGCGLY
Avidin bead fluor – avidin bead compound fluorescence profile; Avidin beads, compound fluorescence 488/530 nm, flow cytometry; hits give high values; fluorescence (KMESF) at 10 µM; 220,000 compounds, 0.38% hits; AID 1775; in the data active = fluorescence above about 47
RGS8-Gao reg – regulators of human RGS8-Galphao interaction; P09471; multiplexed bead flow cytometry, RGS8-Galphao binding; actives lie on both sides; response (percent of control binding), % at 10 µM; 220,000 compounds, 0.34% hits; in the data active = response below about 60% or above about 140%; inactive = in between;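 note: Galphao activated as the GDP aluminium fluoride complex binding bead-coupled RGS8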
GSH bead fluor – GSH bead compound fluorescence profile; fluorescence (KMESF) at 10 µM; GSH beads flow cytometry, compound fluorescence 488/530 nm; hits give high values; 190,000 compounds, 0.25% hits; in the data active = fluorescence above about 89;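 note: glutathione beads carrying GST-tagged Bcl family fusion proteins plus one bare bead set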
RGS16-Gao – regulators of human RGS16-Galphao interaction | O15492+P09471 | bead-based flow cytometry RGS16-Galphao binding, fluorescence; actives lie on both sides | binding response (% of control), % at 10 µM | 220,000 compounds, 0.38% hits | AID 1441;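 note: Galphao activated by GDP with aluminum fluoride before binding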
RGS4-Gao reg – modulates binding of RGS4 to human Galphao; P09471; binding response (% of control), % at 10 µM; AID 1415; 220,000 compounds, 0.33% hits; Multiplexed bead flow cytometry; actives lie on both sides; in the data active = binding response below about 49% or above about 150%; inactive = in between;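 note: fluorescent Galphao activated with aluminum fluoride binding bead-coupled RGS4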
RGS4-Gao HTS – modulates binding between human RGS4 and Galphao. AID 1504. RGS4–Galpha-o binding response, % at 10 µM. 1,600 compounds, 99% hits. shares compounds with RGS16-Gao. multiplexed bead flow cytometry, RGS–Galpha-o binding;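 note: fluorescently labeled Galpha-o bound to GDP with aluminium fluoride binding biotinylated RGS beads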
Target sequence (P09471 whole entry, looked up): as above
Target sequence (P49798 whole entry, looked up): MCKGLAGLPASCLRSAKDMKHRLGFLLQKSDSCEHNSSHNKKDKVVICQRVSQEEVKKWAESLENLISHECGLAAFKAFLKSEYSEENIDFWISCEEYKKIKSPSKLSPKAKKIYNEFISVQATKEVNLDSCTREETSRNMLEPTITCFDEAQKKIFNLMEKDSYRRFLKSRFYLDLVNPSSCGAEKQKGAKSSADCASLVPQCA
Biotin-avidin – biotin-avidin bead binding disruption counter-screen. shares compounds with RGS16-Gao. streptavidin beads, fluorescein-biotin binding, flow cytometry. inhibition, % at 10 µM. 1,700 tested, under 10 active;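 active = inhibition above 50%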;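 note: median green fluorescence of gated singlet beads compared with DMSO control wells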
RGS8-Gao single – RGS8-Galphao interaction regulation, single point confirmation; bead-based flow cytometry RGS8-Galphao binding, fluorescence; actives lie on both sides; shares compounds with RGS16-Gao; 1,700 compounds, 3% hits; binding response (% of control), % at 10 µM; in the data active = binding response below about 72% or above about 130%; inactive = in between;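 note: Galphao activated as GDP AlF4 complex before binding bead RGS8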
RGS7-Gao confirm – RGS7-Galphao interaction regulation, single point confirmation | shares compounds with RGS16-Gao | bead-based flow cytometry RGS7-Galphao binding; actives lie on both sides | response (percent of control binding), % at 10 µM | 1,700 compounds, 7.8% hits; in the data active = response below about 75% or above about 130%; inactive = in between;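 note: fluorescent Galphao activated with GDP and aluminum fluoride binding bead-coupled RGS7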
RGS16-Gao single – RGS16-Galphao interaction regulation, single point confirmation; shares compounds with RGS16-Gao; bead-based flow cytometry, RGS16-Galphao binding; actives lie on both sides; response (% of control binding), % at 10 µM; 1,700 compounds, 4% hits; in the data active = response below about 74% or above about 130%; inactive = in between;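 note: Galphao activated as the GDP aluminium fluoride complex binding bead-coupled RGS16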
RGS4-Gao confirm – RGS4-Galphao interaction regulation, single point confirmation; shares compounds with RGS16-Gao; RGS4-Galphao binding, multiplexed bead flow cytometry; actives lie on both sides; binding response (% of control), % at 10 µM; 1,700 compounds, 4% hits; AID 1840; in the data active = binding response below about 74% or above about 130%; inactive = in between
RGS19-Gao conf – confirmation of regulators of human RGS19-Galphao interaction. 1,700 compounds, 5% hits. AID 1841. shares compounds with RGS16-Gao. response (percent of control binding), % at 10 µM. bead-based flow cytometry RGS19-Galphao binding; actives lie on both sides; in the data active = response below about 50% or above about 160%; inactive = in between
Hits are given with their value; [ ] = remark or other dose. Unless noted, the rule behind the calls is not given here.

`COc1ccc(OCC(=O)Nc2ccccc2OC(F)F)cc1` gave RGS7-Gao inactive, Avidin bead fluor inactive, RGS8-Gao reg inactive, GSH bead fluor inactive, RGS16-Gao inactive and RGS4-Gao reg inactive.
CC1=NN(C(C#N)c2ccc([N+](=O)[O-])cc2)C(C)(C)C1 (configuration not stated) was read as RGS7-Gao inconclusive, Avidin bead fluor inactive, RGS8-Gao reg inactive, RGS16-Gao inactive and RGS4-Gao reg inactive.
For c1ccc(Nc2c3c(nc4ncnn24)CCC3)cc1 the results were GSH bead fluor inactive, Biotin-avidin inactive, RGS8-Gao single inactive, RGS7-Gao confirm 56, RGS16-Gao single inactive, RGS4-Gao confirm 72 and RGS19-Gao conf inactive.
Nc1c(C(=O)NCC2CCCO2)sc2nc3c(c(-c4ccco4)c12)CC/C3=C\c1ccco1 (configuration not stated) was read as RGS7-Gao 44, Avidin bead fluor inactive, RGS8-Gao reg inactive, GSH bead fluor inactive, RGS16-Gao inactive, RGS4-Gao reg inactive, RGS4-Gao HTS 73, Biotin-avidin inactive, RGS8-Gao single 70, RGS7-Gao confirm 52, RGS16-Gao single 70, RGS4-Gao confirm inactive and RGS19-Gao conf 24.
For O=C(CSc1nnc(-c2ccco2)o1)c1ccc[nH]1 the results were RGS7-Gao inactive, Avidin bead fluor inactive, RGS8-Gao reg inactive, GSH bead fluor inactive, RGS16-Gao inactive and RGS4-Gao reg inactive.
Screening CC(=Nc1ccccc1)Nc1ccccc1 returned RGS7-Gao inactive, Avidin bead fluor inactive, RGS8-Gao reg 159[activator], GSH bead fluor inactive, RGS4-Gao reg inactive, RGS4-Gao HTS 144, Biotin-avidin inactive, RGS8-Gao single inactive, RGS7-Gao confirm inactive, RGS16-Gao single inactive, RGS4-Gao confirm inactive and RGS19-Gao conf inactive.
`COc1ccc(NS(=O)(=O)c2ccc(OCC(=O)N3CCOCC3)cc2)cc1` gave RGS7-Gao 16, Avidin bead fluor inactive, RGS8-Gao reg 13, GSH bead fluor inactive, RGS16-Gao 12, RGS4-Gao reg 21, Biotin-avidin inactive, RGS8-Gao single inactive, RGS7-Gao confirm inactive, RGS16-Gao single inactive, RGS4-Gao confirm inactive and RGS19-Gao conf inactive.
`CCOC(=O)C(CSCC(=O)c1ccc(Br)cc1)NC(=O)OC(C)(C)C` (configuration not stated) gave RGS7-Gao inactive, Avidin bead fluor inactive, RGS8-Gao reg inactive, GSH bead fluor inactive, RGS16-Gao inactive and RGS4-Gao reg inactive.
Screening CCC(=O)NC1=C(Cl)C(=O)C(NC(=O)CC)=C(Cl)C1=O returned RGS7-Gao inconclusive, Avidin bead fluor inactive, RGS8-Gao reg 53, RGS16-Gao 8.6, RGS4-Gao reg inactive, RGS4-Gao HTS 73, Biotin-avidin inactive, RGS8-Gao single 35, RGS7-Gao confirm 54, RGS16-Gao single -3.1, RGS4-Gao confirm inactive and RGS19-Gao conf -6.5.
For Cc1ccc(-n2c(C)nn(CCOc3ccccc3)c2=O)cc1 the results were RGS7-Gao inconclusive, Avidin bead fluor inactive, RGS8-Gao reg inactive, GSH bead fluor inactive, RGS16-Gao inactive and RGS4-Gao reg inactive.
`CC(C)Cc1cc(C(=O)N2CCCC(CCC(=O)N(C)CCc3ccccn3)C2)no1` (configuration not stated) gave RGS7-Gao inactive, Avidin bead fluor inactive, RGS8-Gao reg inactive, GSH bead fluor inactive, RGS16-Gao inactive and RGS4-Gao reg inactive.
For CCOC(=O)c1c(C)[nH]c(C(=O)Cn2nnc(-c3ccccc3Cl)n2)c1C the results were RGS7-Gao inactive, Avidin bead fluor inactive, RGS8-Gao reg inactive, GSH bead fluor inactive, RGS16-Gao inactive and RGS4-Gao reg inactive.
CC[n+]1c(/C=C/C=C/N(C(C)=O)c2ccccc2)sc2ccccc21 was read as RGS7-Gao inactive, RGS8-Gao reg inactive, GSH bead fluor inactive, RGS16-Gao inactive, RGS4-Gao reg 14, Biotin-avidin inactive, RGS8-Gao single inactive, RGS7-Gao confirm 243[activator], RGS16-Gao single 153[activator], RGS4-Gao confirm 163[activator] and RGS19-Gao conf 278[activator].
`CC(C)(C)c1ccc(-c2noc(C(=O)NN)n2)cc1` gave RGS7-Gao inconclusive, Avidin bead fluor inactive, RGS8-Gao reg inactive, RGS16-Gao 13.8, RGS4-Gao reg inactive, RGS4-Gao HTS 82.8, Biotin-avidin inactive, RGS8-Gao single inactive, RGS7-Gao confirm inactive, RGS16-Gao single inactive, RGS4-Gao confirm inactive and RGS19-Gao conf inactive.
Screening CCN(CC)CCN(C)C1CCC(c2ccccc2)CC1 (configuration not stated) returned RGS7-Gao inactive, Avidin bead fluor inactive, RGS8-Gao reg inactive, GSH bead fluor inactive, RGS16-Gao inactive and RGS4-Gao reg inactive.
O=[N+]([O-])c1cc(C(F)(F)F)c(Cl)cc1N1CCN(CCO)CC1 was read as RGS7-Gao inactive, Avidin bead fluor inactive, RGS8-Gao reg inactive, GSH bead fluor inactive, RGS16-Gao inactive and RGS4-Gao reg inactive.
Screening CC1=NN(C(=O)CSCc2ccccc2)C(O)(c2ccc(Cl)cc2)C1 (configuration not stated) returned RGS7-Gao 49, Avidin bead fluor inactive, RGS8-Gao reg 59, GSH bead fluor inactive, RGS16-Gao inactive, RGS4-Gao reg inactive, RGS4-Gao HTS 57, Biotin-avidin inactive, RGS8-Gao single inactive, RGS7-Gao confirm inactive, RGS16-Gao single inactive, RGS4-Gao confirm inactive and RGS19-Gao conf inactive.
